# Experimental data from PubChem BioAssay (NCI).
# This is part of a sample that, as a whole, favours compounds with a hit. Of some 79,000 tested, about 15% had one in any assay. A number with no mark means an inactive call. Calls of active or inactive are those of the source. No stated cut-off is given here; in the data, active means growth inhibition above about 70%; inactive means the rest.
# How the values were obtained:
# [1] = NCI Yeast Anticancer Drug Screen. Data for the rad50 strain (AID 155);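 further: 0% = growth of vehicle-only cultures of the same strain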; details: S. cerevisiae rad50 strain growth inhibition; at 50.0 µM; active compounds read high
# Procedure, shortened: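 Readout: growth inhibition relative to vehicle-treated cultures. Compound exposure was carried out in a genetically defined yeast strain deficient in DNA damage repair.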
# [2] = NCI Yeast Anticancer Drug Screen. Data for the mec2-1 strain (AID 157); details: S. cerevisiae mec2-1 strain, at 50.0 µM, active compounds read high
# Procedure, shortened: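 mec2-1 yeast strain, carrying an alteration in DNA damage repair or cell cycle control, was exposed to compounds; growth inhibition was measured relative to vehicle-treated controls.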
# [3] = NCI Yeast Anticancer Drug Screen. Data for the sgs1 mgt1 strain (AID 161);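 further: 0% = growth of cultures given vehicle only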; details: S. cerevisiae sgs1 mgt1 strain, at 50.0 µM, active compounds read high
# Procedure, shortened: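 Percent growth inhibition was derived by comparing compound-exposed mutant yeast with vehicle-exposed cultures. The strain carries alterations in DNA damage repair.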
# [4] = NCI Yeast Anticancer Drug Screen. Data for the cln2 rad14 strain (AID 165);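 further: 0% = growth equal to vehicle treated cultures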; details: S. cerevisiae cln2 rad14 strain, at 50.0 µM, active compounds read high
# Procedure, shortened: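 Yeast carrying cln2 and rad14 alterations (cell cycle control and DNA damage repair) were exposed to compounds. Growth inhibition was measured against vehicle-treated controls.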
# [5] = NCI Yeast Anticancer Drug Screen. Data for the bub3 strain (AID 167); details: S. cerevisiae bub3 mutant strain, at 50.0 µM, active compounds read high
# Procedure, shortened: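 Readout: yeast growth inhibition, expressed relative to vehicle-only wells. The test organism is a mutant strain from a panel with lesions in DNA repair or checkpoint genes.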
# [6] = NCI Yeast Anticancer Drug Screen. Data for the mlh1 rad18 strain (AID 175); details: S. cerevisiae mlh1 rad18 strain growth inhibition; at 50.0 µM; active compounds read high
# Procedure, shortened: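 Growth inhibition of the yeast strain was measured after compound exposure and expressed relative to vehicle-treated controls. The strain carries defined defects in DNA damage repair.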
Compound,growth inhibition [1],growth inhibition [2],growth inhibition [3],growth inhibition [4],growth inhibition [5],growth inhibition [6]
Cc1ccc(S(=O)(=O)NCCC(=O)O)cc1,-1.75%,-11.1%,-9.65%,-9.3%,-3.3%,-4.85%
CNC(=O)OCc1nc(N=[N+]=[N-])n(C)c1COC(=O)NC,-16.9%,-19.1%,-3.65%,-31.4%,2.2%,-24.4%
CC(=O)Oc1ccc(C(C)(C)C)cc1,10.7%,-7.25%,1.55%,-11.7%,-4.1%,5.15%
Cc1c([N+](=O)[O-])cc(C(C)(C)C)c(OS(=O)(=O)N(C)C)c1[N+](=O)[O-],34%,10.4%,34.5%,13.1%,18.1%,26.6%
O=C(CN(Cc1ccccc1)Cc1ccccc1)NC(=O)c1ccccc1,4.5%,-7.9%,8.45%,-36.4%,9.55%,-10.4%
CN(C)CCNc1ccc(NCCN(C)C)c2c1C(=O)c1ncsc1C2=O,-8.15%,-0.8%,14.2%,8.35%,2.1%,-16.8%
CN(C)C(=O)C1Cc2ccccc2CC1C(=O)N(C)C (stereo unspecified),-0.4%,-0.55%,0.85%,-21.5%,-3.6%,-9.75%
CCCCCCCCC/C=C\C(=O)O,4.6%,-12.5%,10.2%,-22.9%,-13.8%,37%
Cc1ccc(-c2c(C#N)c(-c3ccc([N+](=O)[O-])cc3)c(C#N)c(=O)n2NS(=O)(=O)c2ccccc2)cc1,23.1%,16.8%,24.5%,27.4%,14.6%,0.8%
NC(N)=N/N=C/c1oc(-c2ccc(S(=O)(=O)O)o2)c(-c2ccc(S(=O)(=O)O)o2)c1[N+](=O)[O-],-21.4%,9.6%,-22%,6.6%,-3.35%,0.95%
CC(C)=Cc1ccccc1C1(C)C(c2ccccc2)=C1c1ccccc1,-3.35%,8.6%,-9.25%,26.1%,-0.3%,-3.6%
COC1OC2COC(c3ccccc3)OC2C(OC(=O)c2ccc([N+](=O)[O-])cc2)C1OS(=O)(=O)c1ccc(C)cc1 (stereo unspecified),39.6%,17.2%,21.6%,25.1%,0.7%,15.8%
Cc1ccccc1-[n+]1noc(N)n1,4.75%,0.45%,-14.6%,3.85%,-0.7%,12.6%
CC(=O)/C(=C/N1CCNC1=S)C(=O)Nc1ccc([N+](=O)[O-])cc1,-0.1%,-4.5%,-28.1%,-33%,-12.9%,5.6%
CC(=O)c1ccc(O)c(CN(C2CCCCC2)C2CCCCC2)c1O,-2.9%,-10.3%,-36.1%,12.4%,-18%,4.5%
O=C1OCC2=C1C(c1ccc3c(c1)OCO3)c1cc3c(cc1O2)OCO3 (stereo unspecified),-6.8%,-10.9%,-39.2%,5.4%,-8.6%,-16.6%
Fc1cccc(C2ON=C(c3ccccc3)N2C23CC4CC(CC(C4)C2)C3)c1 (stereo unspecified),4.9%,-1.85%,6.1%,36.8%,-8.35%,33.9%
COc1ccc(C2c3cc4c(cc3OC(N3CCOCC3)C2C)OCO4)cc1 (stereo unspecified),-12.4%,-22.1%,-20.2%,-3.95%,-32.9%,-57.2%

Compound,growth inhibition [1],growth inhibition [2],growth inhibition [3],growth inhibition [4],growth inhibition [5],growth inhibition [6]
COC(=O)c1cc(C)cc(N(c2ccccc2[N+](=O)[O-])S(=O)(=O)c2ccc(C)cc2)c1C,15.9%,-9.35%,-25.3%,1.2%,-10.3%,-9%
COc1cccc(CCO)c1OC,1.3%,-13.2%,10.9%,-10.4%,5.2%,10.9%
C[Si](C)(Cl)c1ccccc1,-47.6%,-27.4%,-11.7%,17.4%,-23.6%,-18.4%
Clc1ccc(OCCBr)cc1,39.2%,27.9%,29.4%,19.9%,3.8%,25.6%
CC(C)(C)NC(=O)Oc1ccc(-c2ccccc2)cc1Cl,98.8% (active),99.5% (active),99.2% (active),98.3% (active),99.3% (active),99.3% (active)
O=C1CC(O)(c2ccccc2)C(c2ccccc2)=C1c1ccccc1 (stereo unspecified),29.8%,21.4%,14.3%,32.7%,-2.15%,36.8%
CCCCNC(C)=O,4.5%,-9.15%,-18.5%,-21.6%,-0.95%,-1.7%
CCOC(=O)c1ccc(-c2ccccc2)cc1,-44.2%,-28.9%,-14.7%,-7.25%,-12.2%,-15.3%
Cc1ccc(NC(=O)/C(Cc2nc3ccc([N+](=O)[O-])cc3[nH]c2=O)=N\NC(=O)C[n+]2ccccc2)c(C)c1,-7.5%,-9.25%,-4.3%,14.9%,15.3%,-7.65%
CC(=O)NCCCCN(CCCNC(C)=O)C(=O)CNS(=O)(=O)c1cccc2c(N(C)C)cccc12,-11.2%,-17.1%,16.2%,2%,17.6%,-8.65%
CC(=O)OCC(OC(C)=O)C(OC1OC(COC(C)=O)C(OC(C)=O)C(OC(C)=O)C1OC(C)=O)C(OC(C)=O)C(C=O)OC(C)=O (stereo unspecified),-0.2%,10.8%,9.75%,-5.75%,-3.8%,-7.95%
Cc1nc(C)c(N2CCN(C(=O)NC(CCC(=O)O)C(=O)O)CC2)c(=O)[nH]1 (stereo unspecified),-80.7%,8.95%,-28.3%,18.4%,-1.25%,-40.6%
Cc1ccc(C(=O)c2ccccc2C(=O)O)cc1C(=O)O,8.9%,11.1%,1.15%,2.7%,10.2%,-7.05%
CCOC(=O)Nn1c(C)nnc1CC#N,-3.05%,-2.4%,-8.1%,-16.8%,0.65%,18.7%
CC(=O)OC(C(=O)N1CC1)C(OC(C)=O)C(OC(C)=O)C(OC(C)=O)C(=O)N1CC1 (stereo unspecified),24.1%,20.9%,25.4%,10.1%,28.6%,29.3%
CO[C@@]12CC(=O)/C(=C(O)\C=C\c3ccccc3)C(=O)[C@]1(OC)Cc1ccccc1O2,35.1%,31.9%,33.6%,18.6%,34.2%,24.6%
CCOC(=O)CNC=O,33.5%,-6.1%,-2.7%,26.4%,-1.8%,8.55%
Cc1ccc(S(=O)CC(CF)OCn2cc(C)c(=O)[nH]c2=O)cc1 (stereo unspecified),1.6%,6.65%,-42.6%,10.2%,-16.1%,-53%
